# Reference: PubChem BioAssay (NCI)
# About 83,000 compounds went through this panel and 20% of them were active in at least one assay; those are over-represented in the sample as a whole.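 Step 1: grow cells in 96-well plates. Step 2: add test compound at a single concentration. Step 3: incubate 48 h. Step 4: record percent growth.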 Active and inactive are the calls of the source. Rule for the calls: active = growth percent below 10; inactive = the rest.
# Test system: HL-60(TB) leukemia
# Test: NCI-60 one-dose screen, 48 h (100 = growth as untreated, 0 = no growth, -100 = all killed)
# Conditions: 10 µM unless noted
row,Structure (SMILES),growth
1,N#Cc1c(N)n(CCNC(=O)c2ccccc2)c2nc3ccccc3nc12,34.5% (inactive)
2,COc1ccc(Cl)cc1Nc1nc(C(F)(F)F)ccc1C(=O)N/N=C/c1ccc([N+](=O)[O-])cc1,-10.8% (active)
3,CCCCCCCC(=O)SCC/C=C/[C@@H]1CC(=O)NCc2cccc(n2)CN(Cc2ccc(Cl)cc2)CC(=O)N[C@@H](C(C)C)C(=O)O1,13% (inactive)
4,CCCCCCCCOC(=O)c1ccccn1,119% (inactive)
5,Cn1c(C(N)=O)cc2c1-c1nc(Nc3ccccc3)ncc1CCC2,40.6% (inactive)
6,COCCOCCOCc1n(Cc2ccc3ccccc3n2)c2ccccc2[n+]1Cc1ccc2ccccc2c1,-68% (active)
7,CCC(Br)(CC)C(=O)c1ccc(OCC(=O)O)c(Cl)c1Cl,111% (inactive)
8,O=C(N/N=C/c1cc2ccccc2n2nnnc12)Nc1ccccc1,91.8% (inactive)
9,O=C1c2c(c3c4ccccc4[nH]c3c3ccc4ccccc4c23)C(=O)N1CCN1CCOCC1,53.6% (inactive)
10,O=C1/C(=C/c2ccc(O)cc2)COc2ccc(-c3ccccc3)cc21,-51% (active)
11,O=C1C=CC(Nc2ccccc2[N+](=O)[O-])C1Nc1ccccc1[N+](=O)[O-] (stereo not given),25.1% (inactive)
12,Cc1cc2cc3c(=O)[nH]c(=O)cc-3n(CC(O)C(O)C(O)CO)c2cc1C (stereo not given),102% (inactive)
13,N/C(=N\O)c1cn(C2OC(CO)C(O)C2O)c2ncnc(N)c12 (stereo not given),-43.5% (active)
14,CCN1CCCC1CNC(=O)c1ncc(-c2ccc(C(F)(F)F)cc2)c(NC2CCCCCC2)n1 (stereo not given),65.9% (inactive)
15,O=C1C=C(O)C(=O)C=C1O,91.2% (inactive)
16,CC1=CC2c3oc(-c4ccccc4)c(C(=O)c4ccccc4)c3CNC2C=C1 (stereo not given),84.3% (inactive)
17,CCN1C(=O)N(CC)C2C1NN=c1s/c(=C3\C(=O)N(CC(C)C)c4ccccc43)c(=O)n12 (stereo not given),-43.8% (active)
18,CNC1=C(Br)C(=O)c2c(C(=O)OC)c(C)nc(C)c2C1=O,24.5% (inactive)
19,C#CCN1C(=O)/C(=c2\sc3n(c2=O)C2C(NN=3)N(CC)C(=O)N2CC)c2ccccc21 (stereo not given),-29.4% (active)
20,COc1cc(/C=C\c2cc(OC)c(OC)c(OC)c2)cc(N)c1OC,48.8% (inactive)

row,Structure (SMILES),growth
1,CC/C(=C(/c1ccc(OCCN(C)C)cc1)c1ccc(OC(=O)CCCCC(=O)c2c(C)[nH]c(/C=C3\N=C(c4ccc[nH]4)C=C3OC)c2C)cc1)c1ccccc1,82.2% (inactive)
2,Cc1cc2nc(CN)[nH]c2cc1C,96.6% (inactive)
3,COC(=O)CCC/C=C\C[C@H]1C=CC(=O)/C1=C/C[C@@H](O)C/C=C\CC(F)(F)F,1.03% (active)
4,Cn1c(=O)n(C)c2cc(CNCCNc3ccnc4cc(Cl)ccc34)ccc21,35.4% (inactive)
5,COC(=O)c1c2c(c(C)[n+]([O-])c1C)C(=O)C(NCc1ccc(F)c(F)c1)=CC2=O,-23.6% (active)
6,C/C(CCC(=O)O)=N/Nc1ccc([N+](=O)[O-])cc1,31.9% (inactive)
7,Fc1ccc2[nH]cc(-c3nc(-c4c[nH]c5ncccc45)cs3)c2c1,14% (inactive)
8,Cc1cc2c3c(cccc3c1)C(=O)c1ccccc1-2,101% (inactive)
9,C=CCN1C(=O)/C(=c2\sc3n(c2=O)C2C(NN=3)N(CC)C(=O)N2CC)c2ccccc21 (stereo not given),-17.4% (active)
10,COc1cccc(/C=C2\C=C(c3ccccc3)N(Cc3ccccc3)C2=O)c1,90.7% (inactive)
11,Cc1ccccc1C1N=C2Oc3ccccc3C=C2C(=O)N1 (stereo not given),2.2% (active)
12,CCN(CC)CCCNc1c2ccc(Cl)cc2nc2ccc(OC)cc12,-50.3% (active)
13,CC(C)(C)OC(=O)Nc1ccc2c(c1)C(NC(=O)Nc1cccc(C#N)c1)CC(C)(C)O2 (stereo not given),5.38% (active)
14,COc1cc(/C=C\C(=O)O)ccc1OCc1ccccc1,122% (inactive)
15,O=C(N/N=C1\SCC(=O)N1c1ccccc1)c1cc(-c2cc3ccccc3o2)nn1-c1ccccc1,112% (inactive)
16,c1ccc2c(c1)Nc1ccncc1S2,132% (inactive)
17,CCCCCCCCCc1ccc(OCCOCCOCCOCCOCCOCCOCCOCCOCCO)cc1,-40.9% (active)
18,NS(=O)(=O)c1ccc(CCN2C(=O)c3cc(Cl)c(Cl)cc3C2=O)cc1,86.5% (inactive)
19,CCN(CC)Cc1cc(Nc2ccnc3cc(Cl)ccc23)cc(-c2ccc(Cl)cc2)c1O,51.3% (inactive)
20,CCOc1cccc(NC2=C(Br)C(=O)C(C)=C(C)C2=O)c1,-12.5% (active)
